Results reported in ChEMBL document CHEMBL4513216, “Probing the Open Global Health Chemical Diversity Library for Multistage-Active Starting Points for Next-Generation Antimalarials” (ACS Infect Dis, 2020).
Screen size: about 69,000 compounds; about 8,600 (12%) showed an effect of 50% or more. The sample holds strong results, similar compounds and a random draw of the others, so the mix is not that of the screen.

system: Plasmodium berghei; assay: Screen against P. berghei liver stage (PbLuc), transformed with Luciferase, at 10uM; format: functional, HepG2; conditions: tested at 10 uM

Compound | INHIBITION [%]
CCCC(=O)N1CCCC(Cn2cc(-c3ccc(F)cc3)nn2)C1 (centres undefined) | 1.24
CC(O)Cc1cn(CC2CCN(c3nccc4occc34)CC2)nn1 (centres undefined) | 11.8
Cc1nnc(N2CC[C@H]3C[C@@H](C(=O)N4CCCC4)O[C@H]3C2)s1 | -0.388
CCc1n[nH]c(C2CN(C(=O)c3ccc4c(c3)CCC4)CCO2)n1 (centres undefined) | -12.1
Cc1ncnc2c1CCN(c1cc(C(F)(F)F)ncn1)CC2 | -17
COCCN1CCN(c2ccc(C)nn2)Cc2cccnc21 | -2.03
Cc1ncccc1CNc1ccc(OCCO)nc1 | -89.9
CCC(CNC(=O)NC1CCN(C)CC1)Oc1ccccc1Cl (centres undefined) | 89.6
CN(Cc1nccn1C)c1ccc(-c2nccn2C)nn1 | -84.1
Cc1ccc(S(=O)(=O)n2ccn(C(=O)COc3ccccc3)c2=O)cc1 | 44.1
O=c1[nH]c2ccccc2cc1CNCCCN1CCOCC1 | 36.4
COc1ccccc1CNC(Cc1cccs1)c1nc(C)c(C)s1 (centres undefined) | 55.6
Cc1c(CS(C)(=O)=O)cccc1NC(=O)CC1CCCC1 | -15.9
CC(O)(CNc1ccc(Cl)c(C#N)n1)c1ccccc1 (centres undefined) | -25
Cc1nc(CN2CCc3ncnc(C4CC4)c3CC2)cs1 | 15.9
CC(C)c1nn(C)c(Cl)c1CNCc1cccnc1N(C)C | 57.5
CC(C)[C@@H]1CN(Cc2cnc(C3CCCCC3)nc2)C[C@H]1C(=O)O | 13.5
CN(Cc1ccco1)C(=O)C1CSCN1C(=O)c1cccs1 (centres undefined) | -31.8
Cc1noc(C)c1S(=O)(=O)N(C)Cc1nn(C)c(Cl)c1Cl | 15.9
CC(C)N1CC[C@@H]2OC[C@H](C(=O)Nc3cccnc3)C[C@@H]2C1 | -25.1
COCCN(C)C[C@@H]1CN(C(=O)c2ccc(O)c(Cl)c2)C[C@@H]1CO | 46.1
CSC1(CNC(=O)NC(C)Cc2cccc(F)c2)CCOCC1 (centres undefined) | -12.5
Cc1cccc(CNc2cc(C3CCCNC3)ccn2)n1 (centres undefined) | 50.45
Cc1noc(C)c1CN1CCN(CCN(C)C)c2ncccc2C1 | 23.3
COc1ccc(-c2cc(C3CCNCC3)nc(C)n2)cc1 | -29.9
O=C1CCC(C(=O)NCc2nncn2-c2ccccc2)CN1 (centres undefined) | 51
CCn1c(CNCC2CCCN2c2cccnn2)nc2ccccc21 (centres undefined) | -0.113
CC(C)c1ocnc1C(=O)Nc1cccc(Cn2ccccc2=O)c1 | 26.5
CCN1CCN(C(=O)COCc2cccc(OC)c2)CC1 | -28.675
